According to PubChem BioAssay (NCI):
About 83,000 compounds went through this panel and 20% of them were active in at least one assay; those are over-represented in the sample as a whole.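 Assay: single dose, 48 h. Readout: percent growth (0 = no net growth; negative = cell death). Active: <10.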 Unmarked numbers belong to inactive results. Calls of active or inactive are those of the source.

Experiments:
Assay in all cases: NCI-60 one-dose screen, 48 h (100 = growth as untreated, 0 = no growth, -100 = all killed)
Settings in all cases: 10 µM unless noted
NCI-H23 lung = test system: NCI-H23 lung
NCI-H226 lung = test system: NCI-H226 lung
NCI-H322M lung = test system: NCI-H322M lung
HOP-62 NSCLC = test system: HOP-62 NSCLC
NCI-H460 lung = test system: NCI-H460 lung
HOP-92 NSCLC = test system: HOP-92 NSCLC
NCI-H522 lung = test system: NCI-H522 lung
A549/ATCC NSCLC = test system: A549/ATCC NSCLC
786-0 renal = test system: 786-0 renal
COLO 205 colon = test system: COLO 205 colon
DU-145 prostate = test system: DU-145 prostate
K-562 leukemia = test system: K-562 leukemia
MALME-3M melanoma = test system: MALME-3M melanoma
MDA-MB-231 breast = test system: MDA-MB-231 breast
RXF 393 renal = test system: RXF 393 renal
SF-268 CNS = test system: SF-268 CNS
SF-539 CNS = test system: SF-539 CNS
UACC-257 melanoma = test system: UACC-257 melanoma
M14 melanoma = test system: M14 melanoma
SF-295 CNS = test system: SF-295 CNS

Structure (SMILES)	growth (NCI-H23 lung)	growth (NCI-H226 lung)	growth (NCI-H322M lung)	growth (HOP-62 NSCLC)	growth (NCI-H460 lung)	growth (HOP-92 NSCLC)	growth (NCI-H522 lung)	growth (A549/ATCC NSCLC)	growth (786-0 renal)	growth (COLO 205 colon)	growth (DU-145 prostate)	growth (K-562 leukemia)	growth (MALME-3M melanoma)	growth (MDA-MB-231 breast)	growth (RXF 393 renal)	growth (SF-268 CNS)	growth (SF-539 CNS)	growth (UACC-257 melanoma)	growth (M14 melanoma)	growth (SF-295 CNS)
CC(C)COC(=O)NC(C)(C)C	101%	104%	100%	107%	107%	98.9%	71.5%	101%	98.1%	106%	115%	92.8%	107%	119%	113%	109%	101%	102%	104%	–
Cc1cc(O)ccc1C1=NN(c2ccc(S(N)(=O)=O)cc2)C(=O)CC1	64.3%	94.6%	121%	80.2%	12.1%	89.7%	-36.6% (active)	43.9%	60.4%	55.6%	89.9%	15.7%	45.3%	73.8%	–	68.5%	45.1%	59.7%	29.7%	30.4%
CC1=NN(c2cccc(S(N)(=O)=O)c2)C(=O)C1	87.8%	90.3%	96.9%	97.7%	103%	-30.8% (active)	113%	87.4%	100%	108%	100%	99.4%	89.9%	97.1%	–	91.6%	91.5%	124%	95.3%	87.8%
COc1ccc(-c2nc3ccc(Cc4ccc5nc(-c6ccc(OC)cc6)[nH]c5c4)cc3[nH]2)cc1	-17.9% (active)	90.6%	97.7%	49.1%	69.1%	77.9%	-13.4% (active)	48.5%	89.5%	5.61% (active)	64.6%	13.4%	-13.1% (active)	17.3%	93.9%	6.83% (active)	56.6%	-20% (active)	40.1%	–
COc1cc(C2Nc3ccccc3S2)cc(CN2CCOCC2)c1O (stereo not drawn)	78.8%	92.3%	116%	86.1%	52.7%	103%	-2.67% (active)	73.6%	104%	89.6%	101%	46.9%	66.7%	63.6%	78.5%	91.1%	82.3%	78.2%	55.5%	–
COc1ccc(/C=C/C(=O)c2ccc(NC(=O)CSc3nnc(-c4ccc(Cl)cc4)n3-c3ccccc3)cc2)cc1	92.4%	104%	106%	103%	104%	107%	84.6%	74%	98%	106%	106%	80.1%	118%	91%	104%	96.1%	109%	86.7%	91.9%	–
COS(=O)(=O)CCN(CCOS(C)(=O)=O)S(C)(=O)=O	105%	100%	108%	109%	101%	89.1%	78.2%	90.1%	97.9%	117%	105%	76%	98.9%	109%	105%	107%	91.2%	82.6%	94.3%	–
CCOCC(O)(c1ccc(Cl)cc1)c1ccc(Cl)cc1	95.1%	113%	93.9%	115%	107%	107%	89.4%	83.2%	104%	111%	96.1%	88.1%	103%	100%	117%	97.4%	104%	94.1%	114%	–
C[C@@H](C[C@H](CC1CC1)c1ccccc1)c1ccc2ccccc2c1	100%	109%	101%	104%	100%	102%	95.2%	98.2%	101%	109%	106%	104%	96.7%	106%	117%	98.5%	96.9%	106%	102%	–
Cc1ccc(Nc2nc(NCCO)c3ccccc3n2)cc1C	15.8%	1.03% (active)	55.5%	20.3%	-2.08% (active)	89.7%	-21% (active)	13.6%	29%	-65.7% (active)	-14.6% (active)	11.1%	43.8%	12.6%	42.5%	20.1%	7% (active)	62%	24.4%	–
COc1ccc(/C=c2\c(=O)n(-c3ccccc3)c3nn4c(=O)c(=O)[nH]nc4n23)cc1	99.9%	92.8%	113%	102%	106%	100%	100%	110%	108%	119%	115%	122%	104%	122%	123%	104%	103%	110%	99.5%	–
CCNS(=O)(=O)c1ccc(C)cc1	100%	103%	102%	100%	101%	69.7%	114%	95.8%	110%	113%	96.5%	105%	104%	113%	113%	–	102%	107%	106%	104%
Cc1nc([C@H]2CC[C@H]3[C@@H]4CCC5=CC(=O)CC[C@]5(C)[C@H]4CC[C@]23C)cs1	49.9%	76.9%	116%	104%	41.5%	85%	22%	63.3%	62.7%	97.5%	99.7%	18%	99.5%	97.4%	–	91.7%	93.4%	39.2%	74.1%	46.1%
C#CC[C@@H]1C[C@]2(C)[C@H]3CC[C@@H]4[C@H]5C(C(=C)C)CC[C@]5(C(=O)NCCCCCCCCN)CC[C@@]4(C)[C@]3(C)CC[C@H]2C(C)(C)[C@H]1OC(C)=O (stereo partly drawn)	97.3%	95.6%	101%	103%	16.3%	70.6%	88.1%	93.3%	85.1%	86%	75.3%	-41.8% (active)	111%	67.9%	71.5%	91.2%	88.3%	119%	102%	–
Cn1c(=O)c2[nH]c(Cc3ccc4c(c3)OCO4)nc2n(C)c1=O	99.8%	99.4%	109%	101%	102%	71.4%	103%	97%	111%	109%	115%	108%	126%	123%	108%	–	94.8%	111%	107%	104%
CC1C2CCC(C2)C1COCCOCCO (stereo not drawn)	107%	104%	109%	108%	112%	105%	96%	92%	104%	121%	114%	109%	107%	113%	116%	112%	96.7%	87.8%	112%	–
COc1ccc(-c2n[nH]nc2-c2cc(OC)c3c(c2)OCO3)cc1	10.4%	69.1%	13.9%	18.5%	7.77% (active)	29%	-51.6% (active)	13.9%	20.5%	-93.1% (active)	-4.79% (active)	-11% (active)	34%	-25.9% (active)	19.1%	16.7%	-39.7% (active)	68%	8.15% (active)	–
